Structures can show the parent of a compound that is named as a salt. ± gives the standard deviation.

The assay deals with THP-1. Briefly: THP-1 cell loss relative to DMSO control; higher = more host cell loss (toxicity); extreme values may be limits of the assay. As to conditions: 10 µM; 4 days; infection: M. tuberculosis H37Rv. As for the experimental part: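 OICR kinase inhibitor library screened in duplicate at 10 uM against M. tuberculosis-infected THP-1 macrophages, 4 days at 37 C. THP-1 cell loss (cytotoxicity or loss of adherence) was quantified from Hoechst-stained nuclei counts by high-content imaging and normalised to the 1% DMSO control; 100 = complete loss of host cells.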
As to `S=C(NCc1ccc2c(c1)OCO2)N1CCN(c2ncnc3c2oc2ccccc23)CC1`, the THP-1 cell loss was determined as 20.7 ± 25%.

Compound `CO[C@H]1C[C@@H]2CC[C@@H](C)[C@@](O)(O2)C(=O)C(=O)N2CCCC[C@H]2C(=O)O[C@H]([C@H](C)C[C@@H]2CC[C@@H](OCCO)[C@H](OC)C2)CC(=O)[C@H](C)/C=C(\C)[C@@H](O)[C@@H](OC)C(=O)[C@H](C)C[C@H](C)/C=C/C=C/C=C/1C` [Everolimus] returned a THP-1 cell loss of 22 ± 0.045%.

As to `NC(=O)Nc1cc(-c2cccc(F)c2)sc1C(=O)N[C@H]1CCCNC1` [AZD-7762 hydrochloride], the THP-1 cell loss turned out to be 100%.

Take `O=C1c2ccc(O)c(O)c2C(=O)c2c(O)ccc(O)c21` [Quinalizarin]: the THP-1 cell loss was found to be 4.66 ± 6.6%.

For the compound `COCC(=O)NC/C=C/c1ccc2ncnc(Nc3ccc(Oc4ccc(C)nc4)c(C)c3)c2c1`, the THP-1 cell loss worked out at 25.9 ± 5.7%.

As to `O=C(C=Cc1ccccc1)NC(NC(=S)Nc1ccc(Cl)cc1)C(Cl)(Cl)Cl` (stereo not given), the THP-1 cell loss turned out to be 63.6 ± 52%.

`O=S(=O)(Nc1ccccn1)c1ccc(N=Cc2c(O)[nH]c3ccc4ncsc4c23)cc1` yielded a THP-1 cell loss of 100%.

As for `N#C/C(=C\c1ccc(O)c(O)c1)C(=O)NCc1ccccc1`, the THP-1 cell loss turned out to be 0.71 ± 1%.

The compound `COc1ccc(-c2ccc3c(N4CCOC[C@@H]4C)nc(N4CCOC[C@@H]4C)nc3n2)cc1CO` gave a THP-1 cell loss of 40.8 ± 2.5%.

`CN(C)Cc1cccc(N=C(c2ccccc2)c2c(O)[nH]c3cc(C(=O)N(C)C)ccc23)c1` gave a THP-1 cell loss of 23.9 ± 0.5%.

Turning to `Oc1cccc(-c2nc(N3CCOCC3)c3sccc3n2)c1` [PI3-Kinase a Inhibitor 2], the THP-1 cell loss turned out to be 62 ± 6.5%.

Turning to `Nc1ccc(-c2cccc3c(=O)cc(N4CCOCC4)oc23)cc1`, the THP-1 cell loss stood at 39.6 ± 3.5%.

As for `NC(=O)c1ccc2[nH]ccc2c1`, the THP-1 cell loss was found to be 50 ± 71%.

`COc1cc2ncn(-c3cc(OCc4ccccc4C(F)(F)F)c(C(N)=O)s3)c2cc1OC` showed a THP-1 cell loss of 12.2 ± 11%.

Consider `Cc1nc2sccn2c(=O)c1CCN1CCC(=C(c2ccccc2)c2ccc(F)cc2)CC1`, for which the THP-1 cell loss was 0%.

The compound `CCOc1cc(N2CCC(O)CC2)ccc1Nc1ncc2c(n1)N(C)c1ccccc1C(=O)N2C` returned a THP-1 cell loss of 100%.

Compound `Nc1cccc(-c2cc3c(Oc4cccc(O)c4)ncnc3[nH]2)c1` gave a THP-1 cell loss of 25.7 ± 7.3%.

For the compound `COc1cc(Nc2c(C#N)cnc3cc(OCCCN4CCN(C)CC4)c(OC)cc23)c(Cl)cc1Cl` [Bosutinib], the THP-1 cell loss turned out to be 59.6 ± 15%.

For the compound `O=C(Nc1cc(C(F)(F)F)cc(C(F)(F)F)c1)c1cc(Cl)ccc1O`, the THP-1 cell loss stood at 53 ± 46%.

In turn, `COc1nccc(-c2c(-c3ccc(F)cc3)ncn2C2CCC(O)CC2)n1` (stereo not given) gave a THP-1 cell loss of 1.08 ± 1.5%.

Compound `CCCOc1ccc(/C=C2/SC(=O)NC2=O)cc1` [PIM1/2 Kinase Inhibitor VI] gave a THP-1 cell loss of 4.36 ± 6.2%.

`Cn1cncc1[C@@](N)(c1ccc(Cl)cc1)c1ccc2c(c1)c(-c1cccc(Cl)c1)cc(=O)n2C` [Tipifarnib] showed a THP-1 cell loss of 29.6 ± 27%.

`O=C1NC(=O)C(c2ccccc2[N+](=O)[O-])=C1Nc1ccc(O)c(Cl)c1` had a THP-1 cell loss of 3.73 ± 5.3%.

Turning to `O=C(Nc1cccc(Cl)c1)Nc1ncc(CCNc2ncnc3ccsc23)s1`, the THP-1 cell loss stood at 80.2 ± 4.3%.

`Cc1cc2c(F)c(Oc3ncnn4cc(OC[C@@H](C)O)c(C)c34)ccc2[nH]1` [Brivanib] displayed a THP-1 cell loss of 25.4 ± 0.91%.

The compound `N#CC[C@H](C1CCCC1)n1cc(-c2ncnc3[nH]ccc23)cn1` displayed a THP-1 cell loss of 26.3 ± 7.9%.

Compound `COc1cc2ncnc(Nc3ccc(Cl)cc3F)c2cc1OC` displayed a THP-1 cell loss of 0.676 ± 0.63%.

On to `Nc1ncnc2nc(-c3ccc(N4CCOCC4)nc3)cc(-c3cccc(Br)c3)c12` [ABT-702 dihydrochloride], for which the THP-1 cell loss was 24.4 ± 13%.

`O=S(=O)(NCCNC/C=C/c1ccc(Br)cc1)c1cccc2cnccc12` [H 89 dihydrochloride] returned a THP-1 cell loss of 10 ± 2.1%.

Compound `Nc1ccc(C(=O)Nc2cccc(-c3nc(N4CCOCC4)c4oc5ncccc5c4n3)c2)cn1` returned a THP-1 cell loss of 43 ± 2.2%.

Take `CC(NC(=O)C(C#N)=Cc1ccc(O)c(O)c1)c1ccccc1` (stereo not given) [Tyrphostin B44]: the THP-1 cell loss amounted to 3.72 ± 5.3%.

For the compound `Cn1cc(/C=C2\C(=O)Nc3cccnc32)c2ccccc21`, the THP-1 cell loss amounted to 41.8 ± 0.73%.

`CCc1nc(-c2cccc(C)c2)c(-c2ccnc(NC(=O)c3ccccc3)c2)s1`: the THP-1 cell loss worked out at 23.2 ± 2.1%.

The compound `Nc1nccc(-c2ccc3noc(-c4ccc(Cl)cc4)c3c2)n1` [PIM 1 Inhibitor 2] yielded a THP-1 cell loss of 9.99 ± 7.3%.

For `O=C(O)c1ccc(-c2c[nH]c3ncc(-c4ccccc4)cc23)cc1C1CCCC1`, the THP-1 cell loss came to 9.42 ± 6.5%.

Values taken from the supplement of paper PMC7530171.
